18 molecules from PubChem BioAssay (Tox21) can be followed below.

Where “and” joins values, the source holds several entries; their conditions need not be identical. Equal values may be shown once. Inconclusive results are not listed. Where a call stands in place of a potency, no number is given. Calls of active or inactive are those of the source. Calls follow the shape of the dose curve; as a rule, active = well fitted cell-killing curve with a large enough effect in the repeat runs; inconclusive = weak or mixed curves, or effect the other way; inactive = no such curve, though single readings can be large or run the other way.
Potency is read from the fitted curve at half-maximal effect.

This assay can be described thus: qHTS assay to identify small molecule antagonists of the vitamin D receptor (VDR) signaling pathway - cell viability counter screen (AID 743225). Also: nearly all actives have a fitted effect of over 50% in size. The settings on record: VDR-bla HEK293T viability, CellTiter-Glo luminescence, 16 h; series mostly up to 61 µM. Put shortly:
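Luminescent cell viability (CellTiter-Glo) in VDR-bla HEK 293T cells after 16 h compound exposure at 37C in the presence of 3 nM final 1-alpha,25-dihydroxy vitamin D3.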
On to `[Cl][Au]([Cl])[Cl]`, for which the Potency was 11 µM (active).
For `CCCCCCCCCOC(=O)c1ccc(O)cc1` the value was 24.2 µM (active); for `CSc1cnc(C)cn1`, “inactive”; for `CC1=NC(C)OC1C` (stereo not drawn), “inactive”.
Consider `C=CC(=O)OCC(CO)(COCC(COC(=O)C=C)(COC(=O)C=C)COC(=O)C=C)COC(=O)C=C`, for which the Potency was 5.43 µM (active).
The result for `CN1CCN(CCC(=O)N2c3ccccc3Sc3ccc(C(F)(F)F)cc32)CC1` reads 12 µM (active).
Regarding `O=C1CCCc2c1cc1ccc3cccc4ccc2c1c34`, the Potency result is “inactive”.
With `COc1cc(-c2ccc(N=C=O)c(OC)c2)ccc1N=C=O`, the Potency entry was “inactive”.
The result for `Nc1ccccc1O` reads “inactive”; that for `C=CC(=O)OCC(CO)(COC(=O)C=C)COC(=O)C=C`, 13.9 µM (active) and 15.5 µM (active); that for `Cc1cc(O)c(Cl)c(C)c1Cl`, 38.9 µM (active).
The result for `CN(C/C=C/C#CC(C)(C)C)Cc1cccc2ccccc12` reads “inactive”.
On to `CCCCCOc1ccccc1/C(=C\SC)n1ccnc1`, for which the Potency entry is “inactive”.
`C=C(C)C(=O)OCC(O)COc1ccc(C(C)(C)c2ccc(OCC(O)COC(=O)C(=C)C)cc2)cc1` (stereo not drawn): the Potency was 19.5 µM (active).
The result for `CCCCCCCC/C=C\CCCCCCCCOCCO` reads 9 µM (active); that for `CC[C@H]1O[C@]2(CC[C@@H]1C)C[C@@H]1C[C@@H](C/C=C(\C)C[C@@H](C)/C=C/C=C3\CO[C@@H]4[C@H](O)C(C)=C[C@@H](C(=O)O1)[C@]34O)O2`, 21.7 µM (active); that for `Cc1cc2c(cc1C(F)(F)F)N(C(=O)Nc1ccc(Oc3cccnc3C)nc1)CC2`, “inactive”.
On to `CCCCN(CCCC)C(=O)N(CCCC)CCCC`, for which the Potency result is “inactive”.
